Experimental data as given in PubChem BioAssay AID1508622 (National Center for Advancing Translational Sciences (NCATS), 2021).
The source made the active and inactive calls. Entries that show only a call come without a potency. Calls come from the whole dose curve; as a rule, active = well fitted activation curve with a large enough effect; inconclusive = small, poorly fitted or top-dose-only effect; inactive = no such curve, though single readings can be large or run the other way.

Test: Confirmatory qHTS for Identification of Small Molecule Activators of Huntingtin-Antisense Promoter Activity
Summary of the method: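 HEK293 luciferase reporter cells, 2,500/well, cultured 24 h, then exposed to compounds at up to 57.5 uM final for 24 h at 37C. Firefly luciferase luminescence read; normalized to vehicle (0%) and zero RLU (-100%).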
Potency is the fitted concentration of half-maximal effect.

Structure (SMILES) | Potency
Cc1ccc(S(=O)(=O)NCCc2csc(-c3ccc(Cl)cc3)n2)cc1 | inactive
COc1cccc(C2=CC(c3cc(Br)ccc3F)n3nnnc3N2)c1 (stereo not drawn) | inactive
COc1ccc(NS(=O)(=O)c2ccc3c(c2)CC(C)N3C(=O)C2CCC2)cc1OC (stereo not drawn) | inactive
Cc1ccc2onc(CC(=O)Nc3cccc(C(F)(F)F)c3)c2c1 | inactive
Cc1ccc(-c2ncn(-c3ccc(Nc4nccc(-c5cccc(N6CCOCC6)c5)n4)cc3)n2)cn1 | inactive
Cc1cccc(CN2C(=O)N(c3ccc(C(C)C)cc3)S(=O)(=O)c3ccccc32)c1 | inactive
CCn1c(SCc2ccc(F)cc2Cl)nc(=O)c2c(C(=O)OC)cc(C3CC3)nc21 | inactive
O=C(NCc1ccc(Cl)cc1)C1CCN(S(=O)(=O)c2ccc3c(c2)CCCN3C(=O)C2CCC2)CC1 | inactive
CCOC(=O)C1CCCN(C(=O)Cn2ncc3c(C)n(Cc4ccc(F)cc4)c(C)c3c2=O)C1 (stereo not drawn) | inactive
COc1ccc(-c2cccc(NS(=O)(=O)c3cc(C)c(OC)c(C)c3C)c2)nn1 | inactive
CC(=O)c1ccc(N2CCN(c3ncnc4onc(C)c34)CC2)cc1 | inactive
CCCc1cc(N2CCN(c3ccc(OC)cc3)CC2)n2cnnc2n1 | inactive
Cc1nc(C)c(-c2ccc(SCC(=O)Nc3ccc(F)c(F)c3)nn2)s1 | inactive
O=C(Nc1nnc(S(=O)(=O)N2CCc3ccccc32)s1)c1cccc(Cl)c1 | inactive
CCN(CC)CCNC(=O)c1c(C)[nH]c(C=C2C(=O)Nc3ccc(F)cc32)c1C | inactive
Cc1nc2cccnc2n1-c1cccc(C(=O)NCc2ccc(OC(C)C)cc2)c1 | inactive
COc1ccc(OC)c(CNS(=O)(=O)c2ccc3[nH]c4c(c3c2)CCCCC4)c1 | inactive
Cn1c(=O)n(C)c2cc(NS(=O)(=O)c3ccc(C(C)(C)C)cc3)c(NCc3ccccc3)cc21 | inactive
CC(C)c1ccc(NC(=O)c2cnc3sc(N4CCCC4)nn3c2=O)cc1 | inactive
Cc1ccccc1-c1noc(CSc2nc3ccccc3[nH]2)n1 | inactive
CCOc1ccc(S(=O)(=O)NCCc2csc(-c3ccc(Cl)cc3)n2)cc1 | inactive
Cc1ccc(CN2CCCn3nc(C(=O)NCc4cc(C)ccc4C)cc3C2=O)cc1 | inactive

Structure (SMILES) | Potency
Cc1ccccc1OCC(=O)Nc1ccccc1C(=O)OCc1cc(=O)n2c(C)csc2n1 | inactive
COc1ccc(C2=CC(c3ccc(F)cc3)n3ncc(C(=O)Nc4ccc(C)cc4)c3N2)cc1 (stereo not drawn) | inactive
CCCCOc1ccc(CNC(=O)c2cc3n(n2)CCCN(Cc2ccc(C)cc2)C3=O)cc1 | inactive
CCN1C(=O)c2ccccc2Sc2ccc(NC(=O)Nc3ccc(Br)c(C)c3)cc21 | inactive
COc1ccccc1CNC(=O)Cn1c(=O)oc2cc(S(=O)(=O)N3CCC(C)CC3)ccc21 | inactive
COc1ccccc1C1CC(=O)NC(C)=C1C(=O)OC1CCCCCC1 (stereo not drawn) | inactive
O=C(O)c1cc(-n2c(/C=C\c3ccc(F)cc3)nc3ccccc3c2=O)ccc1Cl | inactive
Cc1ccc(C(=O)Nc2ccc(F)cc2)cc1S(=O)(=O)N1CCCCCC1 | inactive
Cc1ccc(NC(=O)c2c(Nc3ccccc3C)sc(C(=O)c3ccccc3)c2N)cc1 | inactive
Cc1ccc(CN(C(=O)COc2cccc(Cl)c2)c2ccccn2)o1 | inactive
COc1ccccc1C(=O)NCCSc1c(C)[nH]c2ccccc12 | inactive
N#Cc1nc(-c2ccc(COc3ccc(Cl)cc3)o2)oc1N1CCC(C(N)=O)CC1 | inactive
COc1ccc(CN2CCc3c(c(=O)n4ncc(C(=O)N5CCN(c6ccccc6OC)CC5)c4n3C)C2)cc1 | inactive
COc1cccc(NC(=O)CN2CCCN(S(=O)(=O)c3ccc(Br)cc3)CC2)c1 | inactive
COc1cccc(CNC(=O)c2ccc(-c3nc(COc4ccccc4)c(C)o3)cc2)c1 | inactive
CCCCN1C(C(=O)c2ccccc2)=C(OC(=O)CC)c2ccccc2S1(=O)=O | inactive
O=C(CSc1nc(-c2cccc(F)c2)[nH]c1-c1ccccc1)Nc1ccc2c(c1)OCCO2 | inactive
CCc1cccc(C)c1NC(=O)CCCN1C(=O)C(c2ccccc2)Oc2cccnc21 (stereo not drawn) | inactive
CC(C)Oc1ccc(C(=O)N(Cc2ccco2)c2ccccn2)cc1 | 2690 nM (active)
CN(C)C(=O)COC(=O)Cc1ccc(OC(=O)c2ccc(N=C(N)N)cc2)cc1 | inactive
CCOC(=O)c1cc(-c2ccccc2)n(CCCC(=O)Nc2ccc(CC)cc2)c1C | inactive
